This note sets out measurements from ChEMBL document CHEMBL2218924, “A broad activity screen in support of a chemogenomic map for kinase signalling research and drug discovery” (Biochem J, 2013).

Assay [1] has as its target Tyrosine-protein kinase SYK (Homo sapiens) (UniProt P43405). The settings on record: at 10 µM.
Assay [2] deals with T1, Mitogen-activated protein kinase kinase kinase 7 (Homo sapiens) (UniProt O43318).
T1 sequence (whole entry): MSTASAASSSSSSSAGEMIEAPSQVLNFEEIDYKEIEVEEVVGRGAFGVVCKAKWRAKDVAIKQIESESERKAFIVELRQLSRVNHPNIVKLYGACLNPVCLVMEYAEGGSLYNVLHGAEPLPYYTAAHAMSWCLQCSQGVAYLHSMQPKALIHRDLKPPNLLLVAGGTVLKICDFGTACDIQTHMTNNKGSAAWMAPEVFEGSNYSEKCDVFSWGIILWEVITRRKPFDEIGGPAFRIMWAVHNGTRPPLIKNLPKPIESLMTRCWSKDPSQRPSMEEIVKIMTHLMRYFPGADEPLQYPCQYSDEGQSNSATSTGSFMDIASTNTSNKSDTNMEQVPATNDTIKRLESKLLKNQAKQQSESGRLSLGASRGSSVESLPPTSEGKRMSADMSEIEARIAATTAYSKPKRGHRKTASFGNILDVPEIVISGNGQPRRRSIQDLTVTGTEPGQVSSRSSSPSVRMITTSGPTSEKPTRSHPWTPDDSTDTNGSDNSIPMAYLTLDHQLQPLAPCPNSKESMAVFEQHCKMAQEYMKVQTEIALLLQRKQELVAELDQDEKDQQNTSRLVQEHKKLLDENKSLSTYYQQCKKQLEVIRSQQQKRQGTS
The settings on record: at 1 µM.

The target in assay [3] is T1, Mitogen-activated protein kinase kinase kinase 7 (Homo sapiens). The settings on record: at 10 µM.
The target of assay [4] is T2, Serine/threonine-protein kinase TAO1 (Homo sapiens) (UniProt Q7L7X3).
T2 sequence (whole entry): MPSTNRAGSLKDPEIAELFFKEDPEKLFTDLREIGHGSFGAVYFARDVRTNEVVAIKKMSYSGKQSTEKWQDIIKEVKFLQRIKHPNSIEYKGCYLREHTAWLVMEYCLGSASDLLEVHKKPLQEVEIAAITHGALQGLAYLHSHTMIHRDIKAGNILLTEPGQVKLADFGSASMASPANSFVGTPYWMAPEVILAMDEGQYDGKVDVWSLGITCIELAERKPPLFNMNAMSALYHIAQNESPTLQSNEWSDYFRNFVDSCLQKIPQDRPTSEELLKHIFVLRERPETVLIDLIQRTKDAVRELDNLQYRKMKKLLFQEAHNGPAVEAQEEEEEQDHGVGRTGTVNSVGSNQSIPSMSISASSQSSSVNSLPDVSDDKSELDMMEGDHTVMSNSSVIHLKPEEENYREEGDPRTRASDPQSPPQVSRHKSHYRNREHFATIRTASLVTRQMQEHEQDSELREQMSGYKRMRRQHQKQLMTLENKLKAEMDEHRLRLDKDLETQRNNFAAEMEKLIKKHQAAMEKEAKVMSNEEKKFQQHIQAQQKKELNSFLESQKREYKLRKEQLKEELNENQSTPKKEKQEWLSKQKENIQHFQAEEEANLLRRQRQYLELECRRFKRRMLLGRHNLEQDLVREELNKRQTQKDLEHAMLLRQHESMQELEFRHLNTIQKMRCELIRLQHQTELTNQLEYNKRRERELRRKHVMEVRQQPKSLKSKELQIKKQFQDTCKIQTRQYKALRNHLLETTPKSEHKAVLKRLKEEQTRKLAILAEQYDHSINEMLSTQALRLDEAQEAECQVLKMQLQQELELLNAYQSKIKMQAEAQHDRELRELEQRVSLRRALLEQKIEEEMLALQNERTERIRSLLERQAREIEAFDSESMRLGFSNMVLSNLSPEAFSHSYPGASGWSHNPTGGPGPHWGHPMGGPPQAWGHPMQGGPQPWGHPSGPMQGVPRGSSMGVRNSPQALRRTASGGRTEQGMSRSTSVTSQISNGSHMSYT
The settings on record: at 10 µM.

Assay [5] addresses T3, Serine/threonine-protein kinase TAO2 (Homo sapiens) (UniProt Q9UL54).
T3 sequence (whole entry): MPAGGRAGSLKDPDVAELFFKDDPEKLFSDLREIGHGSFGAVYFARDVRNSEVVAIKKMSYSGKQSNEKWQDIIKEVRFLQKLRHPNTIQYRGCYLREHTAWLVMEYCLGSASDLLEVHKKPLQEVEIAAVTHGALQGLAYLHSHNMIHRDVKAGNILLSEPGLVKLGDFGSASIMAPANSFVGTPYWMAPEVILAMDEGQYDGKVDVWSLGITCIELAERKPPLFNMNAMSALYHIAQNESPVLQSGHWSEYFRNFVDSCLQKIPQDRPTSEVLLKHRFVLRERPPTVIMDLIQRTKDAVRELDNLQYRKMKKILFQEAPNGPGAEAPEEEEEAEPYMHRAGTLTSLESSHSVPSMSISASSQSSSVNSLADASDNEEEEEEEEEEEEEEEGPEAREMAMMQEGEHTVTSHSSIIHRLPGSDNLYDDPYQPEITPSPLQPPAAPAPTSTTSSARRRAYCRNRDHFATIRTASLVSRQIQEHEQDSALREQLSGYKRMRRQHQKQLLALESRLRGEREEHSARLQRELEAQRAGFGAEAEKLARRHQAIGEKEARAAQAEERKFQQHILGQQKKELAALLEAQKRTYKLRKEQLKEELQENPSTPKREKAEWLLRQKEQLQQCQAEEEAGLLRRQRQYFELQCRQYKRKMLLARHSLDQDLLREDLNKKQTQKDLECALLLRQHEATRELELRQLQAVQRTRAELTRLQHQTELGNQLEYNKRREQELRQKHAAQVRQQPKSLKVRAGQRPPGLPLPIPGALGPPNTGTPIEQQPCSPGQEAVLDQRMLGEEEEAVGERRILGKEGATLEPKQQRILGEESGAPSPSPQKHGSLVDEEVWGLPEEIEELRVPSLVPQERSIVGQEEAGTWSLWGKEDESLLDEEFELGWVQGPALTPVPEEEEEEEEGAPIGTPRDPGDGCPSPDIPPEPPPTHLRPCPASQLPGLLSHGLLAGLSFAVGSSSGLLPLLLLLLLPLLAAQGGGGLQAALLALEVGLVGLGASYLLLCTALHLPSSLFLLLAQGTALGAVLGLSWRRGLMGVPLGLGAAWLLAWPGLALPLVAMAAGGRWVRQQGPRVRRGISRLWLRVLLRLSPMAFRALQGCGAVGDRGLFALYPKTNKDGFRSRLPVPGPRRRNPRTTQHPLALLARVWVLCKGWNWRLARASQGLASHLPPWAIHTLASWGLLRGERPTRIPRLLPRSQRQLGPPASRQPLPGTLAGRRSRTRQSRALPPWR
The settings on record: at 10 µM.

The target of assay [6] is T4, Serine/threonine-protein kinase TAO3 (Homo sapiens) (UniProt Q9H2K8).
T4 sequence (whole entry): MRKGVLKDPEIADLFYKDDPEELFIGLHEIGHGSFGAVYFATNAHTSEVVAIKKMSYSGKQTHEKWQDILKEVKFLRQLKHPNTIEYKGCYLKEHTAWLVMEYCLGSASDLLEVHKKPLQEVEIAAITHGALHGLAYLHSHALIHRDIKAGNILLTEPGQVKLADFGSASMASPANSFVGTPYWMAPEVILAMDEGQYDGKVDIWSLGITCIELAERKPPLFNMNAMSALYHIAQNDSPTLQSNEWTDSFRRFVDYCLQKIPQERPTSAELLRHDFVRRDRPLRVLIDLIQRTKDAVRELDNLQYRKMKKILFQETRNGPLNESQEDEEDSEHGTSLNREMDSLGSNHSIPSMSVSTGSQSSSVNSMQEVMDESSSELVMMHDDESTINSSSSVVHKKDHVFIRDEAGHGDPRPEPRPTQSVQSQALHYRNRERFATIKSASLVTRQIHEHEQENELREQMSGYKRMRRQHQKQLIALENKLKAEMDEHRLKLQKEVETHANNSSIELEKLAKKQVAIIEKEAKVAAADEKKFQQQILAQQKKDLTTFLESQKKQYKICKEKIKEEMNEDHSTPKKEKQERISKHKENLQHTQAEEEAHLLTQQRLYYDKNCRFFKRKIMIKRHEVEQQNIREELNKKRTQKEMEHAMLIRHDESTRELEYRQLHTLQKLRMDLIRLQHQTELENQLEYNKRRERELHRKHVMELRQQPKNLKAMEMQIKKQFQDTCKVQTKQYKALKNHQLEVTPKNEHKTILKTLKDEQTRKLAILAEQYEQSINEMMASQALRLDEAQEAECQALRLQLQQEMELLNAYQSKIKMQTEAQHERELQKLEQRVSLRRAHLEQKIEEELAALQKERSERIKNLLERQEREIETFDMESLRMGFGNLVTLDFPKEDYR
The settings on record: at 10 µM.

The target of assay [7] is T5, Serine/threonine-protein kinase TBK1 (Homo sapiens) (UniProt Q9UHD2).
T5 sequence (whole entry): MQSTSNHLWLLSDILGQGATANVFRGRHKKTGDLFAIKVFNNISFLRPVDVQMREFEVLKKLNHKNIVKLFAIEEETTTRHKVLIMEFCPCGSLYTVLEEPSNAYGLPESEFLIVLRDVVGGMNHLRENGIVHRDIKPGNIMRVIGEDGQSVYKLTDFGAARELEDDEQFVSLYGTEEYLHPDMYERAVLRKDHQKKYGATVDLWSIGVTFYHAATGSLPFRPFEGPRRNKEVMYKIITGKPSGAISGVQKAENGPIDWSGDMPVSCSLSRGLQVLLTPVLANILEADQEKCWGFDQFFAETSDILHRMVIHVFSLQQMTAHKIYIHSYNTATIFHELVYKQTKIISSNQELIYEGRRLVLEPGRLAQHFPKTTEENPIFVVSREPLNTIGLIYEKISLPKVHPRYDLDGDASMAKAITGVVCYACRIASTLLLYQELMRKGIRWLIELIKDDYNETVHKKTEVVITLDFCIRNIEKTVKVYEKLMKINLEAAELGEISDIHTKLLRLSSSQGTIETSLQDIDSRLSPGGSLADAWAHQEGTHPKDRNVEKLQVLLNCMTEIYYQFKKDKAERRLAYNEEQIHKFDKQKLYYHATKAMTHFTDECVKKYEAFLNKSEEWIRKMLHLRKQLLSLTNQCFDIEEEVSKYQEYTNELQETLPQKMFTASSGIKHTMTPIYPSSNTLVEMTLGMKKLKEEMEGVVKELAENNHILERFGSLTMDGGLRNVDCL
The settings on record: at 1 µM.

The target in assay [8] is T5, Serine/threonine-protein kinase TBK1 (Homo sapiens). The settings on record: at 10 µM.

As to `Cc1cc(Nc2nc(-c3ccccc3)nc3ccccc23)n[nH]1`, the residual activity came out at 3% in assay [1]; 67% in assay [2]; 40% in assay [3]; 51% in assay [4]; 45% in assay [5]; 67% in assay [6]. Also, the residual activity in assay [7] was 19%; in assay [8] it was 0%.
